KB-V1 cytotox = qHTS assay for MDR1-selective chemotherapeutics: Primary screen using the drug-selected MDR subline cells KB-V1 | KB-V1 MDR cells viability, CellTiter-Glo, 72 h | Potency, µM (titrated, usually from 46.1 µM), most hits filed as cytotoxic | 400,000 tested, 3.4% active | AID 1347076, 2019; also: nearly all actives have a fitted effect of over 60% in size
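Following 72 h at 37 degrees C with compound, KB-V1 cell viability was read by CellTiter-Glo luminescence, medium being phenol-red-free DMEM plus 10% FBS; concentration-response parameters came from normalized, curve-fitted qHTS data.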
HT1080-NT tox = qHTS for induction of synthetic lethality in tumor cells producing 2HG: qHTS for the HT-1080-NT fibrosarcoma cell line; HT-1080-NT fibrosarcoma viability, CellTiter-Glo ATP luminescence, 48 h; AID 686970, 2013; 360,000 tested, 1.6% active; Potency, µM (top dose mostly 46.1 µM), actives largely listed as cytotoxic;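 also: NT is the 2HG producing partner of a matched IDH1 knockdown line; nearly all actives have a fitted effect of over 55% in size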
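Viability by CellTiter-Glo luminescence after 48 h compound exposure at 37C of HT-1080-NT cells (750/well, RPMI, 5% FBS). % activity scaled between DMSO wells and medium-only wells, then curve-fitted and categorized by curve class.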
HT1080 IDH1KD tx = qHTS for induction of synthetic lethality in tumor cells producing 2HG: qHTS for the HT-1080-IDH1KD cell line; Potency, µM (titrated, usually from 46.1 µM), most hits filed as cytotoxic; HT-1080 IDH1 knockdown viability, ATP luminescence, 48 h; 360,000 tested, 2% active
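% activity derives from luminescence (CellTiter-Glo), normalised to DMSO and no-cell wells. HT-1080-IDH1KD cells, 750/well, had 48 h compound exposure at 37 °C.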
IL-1B inflam inh = qHTS for Inhibitors of Inflammasome Signaling: IL-1-beta AlphaLISA Primary Screen. 360,000 tested, 4.7% active. activity change, % at 57.5 µM. THP-1 LPS/ATP IL-1B secretion, AlphaLISA, 16 h; active compounds read low. AID 743279, 2014; in the data active = activity change below about -50%; inconclusive = mostly about -30% to -49%
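THP-1 cells pretreated 1 hr with compounds (up to 57.5 uM final), then stimulated with LPS (250 ng/mL final) plus ATP (1.25 mM final); secreted IL-1B measured by AlphaLISA after 16 hr, decreased signal indicating inhibition.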
KB-3-1 tox = qHTS assay for MDR1-selective chemotherapeutics: Primary screen using the parental adenocarcinoma cell KB-3-1; KB-3-1 viability, CellTiter-Glo ATP luminescence, 72 h; Potency, µM (highest dose often 46.1 µM), most hits filed as cytotoxic; 400,000 tested, 1.4% active; AID 1347075, 2019; also: nearly all actives have a fitted effect of over 60% in size
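Luminescent ATP read-out (CellTiter-Glo) measures survival of drug-naive KB-3-1 cells after 72 h compound exposure at 37 °C. Titration series was screened from lowest to highest concentration, with DMSO vehicle plates as background controls.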
Hits are given with their value; n = inactive; u = inconclusive; x = no result shown. Only some compounds are listed: those with a hit (about 8.8% of all), similar ones and a draw of the others. Unless noted, calls follow the shape of the dose curve; as a rule, active = well fitted curve in the direction sought with a large enough effect; inconclusive = small, poorly fitted or top-dose-only effect, or another doubt; inactive = no such curve, though single readings can be large; an effect the other way counts as inactive or inconclusive.

SMILES	KB-V1 cytotox	HT1080-NT tox	HT1080 IDH1KD tx	IL-1B inflam inh	KB-3-1 tox
Cc1ccc(-c2sc(C(=O)Nc3ccc(Br)cc3)cc2CC(=O)O)cc1	n	x	x	x	n
CCCn1c(SCC(=O)Nc2cc(C(=O)O)ccc2C)nc2sc3c(c2c1=O)CCC3	n	n	n	n	n
Cc1ccc(NC(=S)N(C)Cc2cn(C)c3ccccc23)cc1	21µM	n	u	n	n
O=C(Cn1c(-c2cccs2)cc2ccccc21)NCCCN1CCN(c2ccccc2F)CC1	n	x	x	x	n
O=C(Nc1ccc(Cc2nc3ccccc3s2)cc1)c1ccncc1	7.3µM	n	n	n	16µM
CCOc1cccc(/C=N/Nc2nc(N3CCCC3)nc(N3CCCC3)n2)c1O	u	n	n	-108	n
c1ccc(CSc2ccc3nnc(-c4cccnc4)n3n2)cc1	18.4µM	n	n	n	n
CC(=O)N1CCc2cc(S(=O)(=O)NCCC(=O)N3CCc4ccccc4C3)ccc21	23µM	n	n	n	u
CCn1c(NC(=O)c2ccc(F)cc2)c2ccccc2nc1=O	10µM	n	n	n	u
Cc1ccc(N/N=C(\Cc2nc3ccccc3[nH]2)c2ccccc2)cc1	3.66µM	1.3µM	0.92µM	n	1.16µM
O=C(/C=N/O)Nc1ccc2sc3ccccc3c2c1	n	u	u	-100	n
O=c1c2ccccc2n(Cc2ccccc2F)c(=O)n1-c1cccc(F)c1	n	x	x	x	n
COC(=O)c1nc(N2CCN(S(=O)(=O)c3ccc(C)cc3)CC2)c2ccccc2n1	x	n	n	x	x
CCCCC(CCc1ccccn1)C(=O)c1ccccc1 (stereo not drawn)	16µM	n	n	n	n
COc1cc(C(=O)OCC(C)=O)ccc1OCc1c(C)noc1C	u	u	18µM	n	15µM
CN(CCCS(=O)(=O)[O-])c1ccc(/C=C/c2ccc3ccccc3[n+]2C)cc1	n	n	n	n	u
COc1ccc(C(C)(O)c2nc(-c3ccccc3OC)cs2)cc1 (stereo not drawn)	u	u	16µM	n	u
Cc1cc(C)n(CCc2nc(-c3ccc(F)cc3)cs2)n1	n	n	n	u	n
CCCCN(CC)CCCNC(=S)Nc1ccc2nc(N3CCN(C)CC3)cc(C)c2c1	n	18.4µM	u	-54.0	n
COC(=O)C(C(=O)Nc1ccccc1C)C1CCCCCC1 (stereo not drawn)	n	n	n	n	n
Cc1ccccc1CS(=O)(=O)c1ncc(Cl)c(C(=O)Nc2ccc(F)cc2)n1	n	u	u	-97.5	n
CN(CCCNC(=O)CSc1cc(=O)n(C)c2cc(Cl)ccc12)Cc1ccccc1	n	u	21µM	u	n
Cc1ccc(-c2cc(C(=O)Nc3ccc(SC(F)F)cc3)no2)cc1F	u	x	x	x	n
CCOC(=O)c1c(C)[nH]c(C(=O)OCc2ccccc2)c1C	n	n	n	n	n
CCc1ccc2[nH]c(=O)c(CN(Cc3ccccc3)Cc3nnnn3Cc3ccccc3)cc2c1	n	x	x	x	n
SMILES	KB-V1 cytotox	HT1080-NT tox	HT1080 IDH1KD tx	IL-1B inflam inh	KB-3-1 tox
Cc1ccc(C)c(-c2cc(C(=O)Nc3sc(C)c(C)c3C(N)=O)c3ccccc3n2)c1	4.1µM	u	u	u	u
Cc1cc(C)c2nc(SCC(=O)N3CC(=O)Nc4ccccc43)c(C#N)cc2c1	0.731µM	u	0.92µM	n	0.651µM
O=S1(=O)N=C(Oc2ccc(-c3ccccc3)cc2)c2ccccc21	n	x	x	x	n
Cc1ccc(NC(=O)C2CCN(S(=O)(=O)c3ccc4c(c3)CCCN4C(=O)C3CCC3)CC2)cc1	n	x	x	x	n
COc1ccc(CNC(=O)c2csc(Cc3ccc(Cl)cc3)n2)cc1	u	n	n	-55.1	n
CCOC(=O)C1=C(C)N=c2s/c(=C\c3ccc(O)c([N+](=O)[O-])c3)c(=O)n2C1c1ccccc1OC (stereo not drawn)	u	u	n	n	u
COc1cc2c(cc1NC(=O)Nc1cccc(C)c1)oc1ccccc12	n	n	n	n	n
CCc1ccc2[nH]c(=O)c(CN(Cc3ccccc3)Cc3nnnn3Cc3ccco3)cc2c1	u	n	u	-54.1	u
O=C(NCc1cccc(C(F)(F)F)c1)N1CCN(C(=O)c2ccccc2)CC1	u	n	n	n	n
CCC1C(c2ccccc2)N(C)C(c2ccccc2)CC1(O)c1ccccc1 (stereo not drawn)	n	u	16µM	u	u
COc1ccc(-c2cc(C(=O)NCC3CCCO3)c3ccccc3n2)c(OC)c1 (stereo not drawn)	n	n	n	n	n
CCOC(=O)c1c(NC(=O)C(C)OC(=O)c2ccc(NC(=O)CC#N)cc2)sc2c1CCCC2 (stereo not drawn)	n	n	n	-80	n
CN(Cc1ccc(F)cc1)C(=O)c1cccc(OCc2ccccc2)c1	u	n	n	-54	n
COC(=O)Nc1ccc(S(=O)(=O)Nc2cccc3ccccc23)cc1	14.6µM	n	n	n	u
CC(=O)c1cccc(NC(=O)C2Cc3c(-c4cccc(C(N)=O)c4)ccnc3O2)c1 (stereo not drawn)	n	u	n	n	n
CC(Sc1nnc(CC(=O)Nc2ccccc2F)n1C)C(=O)Nc1nccs1 (stereo not drawn)	n	n	n	n	n
Cc1cccc(CN2CCN(C(=O)c3cccc4ccccc34)CC2)c1	n	n	n	n	n
O=C(Nc1cccc([N+](=O)[O-])c1)c1ccncc1	n	n	n	n	n
COc1ccc(-c2cnc3c(NC=O)cc(-c4ccoc4)cn23)cc1OC	u	u	u	n	u
CCN(CC)CCNC(=O)COc1ccc(OC)cc1	u	n	n	n	n
Cc1cc(C)n2nc(-c3ccc(Cl)cc3)cc2n1	n	n	n	n	n
COc1cc(OC)c2c(c1)C(=O)OC2c1cc(OC)c(OC)cc1C (stereo not drawn)	n	x	x	x	n
Cc1ccc(NC(=O)CSc2nnc(-c3cccnc3)s2)cc1	n	n	n	n	n
CC(=O)Nc1sc2c(c1-c1nc3ccccc3s1)CCN(C(C)C)C2	u	12µM	12µM	-105	7.3µM

Compound activity from PubChem BioAssay.
